# Several values for one entry are separate records, joined by “and”; a condition that tells them apart may be missing. Identical values can stand only once. The whole screen tested about 5,500 compounds, of which about 2,000 (36%) were called active. Inconclusive results (about 18%) are left out. Cut-off read from the data, not from the text of the source: active = normalized growth mostly below about 0.91 (no sharp cut-off); inconclusive = no clear call, values can overlap the other calls; inactive = mostly above about 0.92. This is one part of the list.
# Experiment: chemical genetic growth profiling, strain panel (AID 1159580);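 note: tested at 20 µM; growth read once vehicle control cultures reached saturation at 30 °C; 1 = growth at the plate median or of vehicle wells; lower values mean less growth of the strain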
# Conditions: S. cerevisiae deletion strains, growth OD
smiles,measurement,setting,value
COC(=O)CCC(C)C1CCC2C3CC[C@@H]4C[C@H](O)CC[C@]4(C)C3C[C@H](O)[C@]12C (stereo partly drawn),normalized growth,"locus YAL013W, strain DEP1, stronger effect = lower value",0.983 (inactive)
same,normalized growth,"locus YAL021C, strain ccr4, stronger effect = lower value",1.11 [resistant] (active)
same,normalized growth,"locus YAL026C, strain drs2, stronger effect = lower value",1 (inactive)
same,normalized growth,"locus YAL030W, strain snc1, stronger effect = lower value",0.987 (inactive)
same,normalized growth,"locus YBL061C, strain skt5, stronger effect = lower value",0.9 (active)
same,normalized growth,"locus YBR009C, strain hhf1, stronger effect = lower value",0.925 (inactive)
same,normalized growth,"locus YBR021W, strain FUR4, stronger effect = lower value",1.01 (inactive)
same,normalized growth,"locus YBR023C, strain chs3, stronger effect = lower value",0.909 (active)
same,normalized growth,"locus YBR171W, strain sec66, stronger effect = lower value",1.01 (inactive)
same,normalized growth,"locus YBR229C, strain ROT2, stronger effect = lower value",0.998 (inactive)
same,normalized growth,"locus YBR231C, strain swc5, stronger effect = lower value",0.978 (inactive)
same,normalized growth,"locus YBR279W, strain paf1, stronger effect = lower value",0.996 (inactive)
same,normalized growth,"locus YCL011C, strain gbp2, stronger effect = lower value",0.966 (inactive)
same,normalized growth,"locus YCL016C, strain dcc1, stronger effect = lower value",0.967 (inactive)
same,normalized growth,"locus YCL029C, strain bik1, stronger effect = lower value",1.01 (inactive)
same,normalized growth,"locus YCL061C, strain MRC1, stronger effect = lower value",0.992 (inactive)
same,normalized growth,"locus YCL069W, strain vba3, stronger effect = lower value",1.01 (inactive)
same,normalized growth,"locus YCR088W, strain abp1, stronger effect = lower value",1 (inactive)
same,normalized growth,"locus YDL005C, strain med2, stronger effect = lower value",0.983 (inactive)
same,normalized growth,"locus YDL035C, strain GPR1, stronger effect = lower value",0.989 (inactive)
same,normalized growth,"locus YDL040C, strain nat1, stronger effect = lower value",0.985 (inactive)
same,normalized growth,"locus YDL074C, strain BRE1, stronger effect = lower value",0.849 (inactive)
same,normalized growth,"locus YDL101C, strain DUN1, stronger effect = lower value",0.973 (inactive)
same,normalized growth,"locus YDL134C, strain PPH21, stronger effect = lower value",0.951 (inactive)
same,normalized growth,"locus YDL185W, strain tfp1, stronger effect = lower value",1.02 (inactive)
same,normalized growth,"locus YDL192W, strain arf1, stronger effect = lower value",0.922 (inactive)
same,normalized growth,"locus YDR001C, strain nth1, stronger effect = lower value",0.996 (inactive)
same,normalized growth,"locus YDR069C, strain doa4, stronger effect = lower value",1.04 (inactive)
same,normalized growth,"locus YDR101C, strain arx1, stronger effect = lower value",1 (inactive)
same,normalized growth,"locus YDR137W, strain rgp1, stronger effect = lower value",0.754 (active)
same,normalized growth,"locus YDR159W, strain sac3, stronger effect = lower value",0.757 (active)
same,normalized growth,"locus YDR162C, strain NBP2, stronger effect = lower value",0.928 (inactive)
same,normalized growth,"locus YDR195W, strain ref2",0.802 (active)
same,normalized growth,"locus YDR297W, strain sur2, stronger effect = lower value",0.986 (inactive)
same,normalized growth,"locus YDR318W, strain mcm21, stronger effect = lower value",0.993 (inactive)
same,normalized growth,"locus YDR334W, strain swr1, stronger effect = lower value",1.01 (inactive)
same,normalized growth,"locus YDR335W, strain msn5, stronger effect = lower value",0.975 (inactive)
same,normalized growth,"locus YDR388W, stronger effect = lower value",1.02 (inactive)
same,normalized growth,"locus YDR392W, strain spt3, stronger effect = lower value",0.331 (active)
same,normalized growth,"locus YDR502C, strain sam2, stronger effect = lower value",1.02 (inactive)
same,normalized growth,"locus YEL003W, strain gim4, stronger effect = lower value",0.99 (inactive)
same,normalized growth,"locus YEL037C, strain rad23, stronger effect = lower value",1.01 (inactive)
same,normalized growth,"locus YEL061C, strain CIN8 (second series), stronger effect = lower value",0.999 (inactive)
same,normalized growth,"locus YEL061C, strain CIN8, stronger effect = lower value",0.975 (inactive)
same,normalized growth,"locus YER015W, strain faa2, stronger effect = lower value",1 (inactive)
same,normalized growth,"locus YER016W, strain bim1, stronger effect = lower value",0.962 (inactive)
same,normalized growth,"locus YER110C, stronger effect = lower value",1.02 (inactive)
same,normalized growth,"locus YER111C, strain swi4, stronger effect = lower value",0.996 (inactive)
same,normalized growth,"locus YER155C, strain BEM2 (second series), stronger effect = lower value",0.746 (active)
same,normalized growth,"locus YER155C, strain BEM2, stronger effect = lower value",0.955 (inactive)
same,normalized growth,"locus YER167W, strain BCK2, stronger effect = lower value",1.01 (inactive)
same,normalized growth,"locus YFR010W, strain ubp6, stronger effect = lower value",1.04 (inactive)
same,normalized growth,"locus YGL078C, strain dbp3, stronger effect = lower value",1.02 (inactive)
same,normalized growth,"locus YGL086W, strain mad1, stronger effect = lower value",0.997 (inactive)
same,normalized growth,"locus YGL167C, strain pmr1, stronger effect = lower value",0.971 (inactive)
same,normalized growth,"locus YGL173C, strain kem1, stronger effect = lower value",0.992 (inactive)
same,normalized growth,"locus YGL227W, strain vid30, stronger effect = lower value",1 (inactive)
same,normalized growth,"locus YGL240W, strain doc1, stronger effect = lower value",0.928 (inactive)
same,normalized growth,"locus YGL248W, strain PDE1, stronger effect = lower value",0.95 (inactive)
same,normalized growth,"locus YGL253W, strain hxk2, stronger effect = lower value",0.985 (inactive)
same,normalized growth,"locus YGR135W, strain pre9, stronger effect = lower value",1.01 (inactive)
same,normalized growth,"locus YGR229C, strain SMI1, stronger effect = lower value",0.709 (active)
same,normalized growth,"locus YGR252W, strain gcn5, stronger effect = lower value",0.887 (inactive)
same,normalized growth,"locus YHR013C, strain ard1, stronger effect = lower value",1.34 [resistant] (active)
same,normalized growth,"locus YHR027C, strain rpn1, stronger effect = lower value",1 (inactive)
same,normalized growth,"locus YHR030C, strain SLT2, stronger effect = lower value",0.923 (inactive) and 0.843 (active)
same,normalized growth,"locus YHR079C, strain IRE1 (second series), stronger effect = lower value",1 (inactive)
same,normalized growth,"locus YHR079C, strain IRE1, stronger effect = lower value",0.826 (active)
same,normalized growth,"locus YHR094C, strain hxt1, stronger effect = lower value",1.03 (inactive)
same,normalized growth,"locus YHR129C, strain ARP1, stronger effect = lower value",0.955 (inactive)
same,normalized growth,"locus YHR142W, strain chs7, stronger effect = lower value",0.819 (active)
same,normalized growth,"locus YHR200W, strain rpn10, stronger effect = lower value",1.02 (inactive)
same,normalized growth,"locus YIL066C, strain RNR3, stronger effect = lower value",0.923 (inactive)
same,normalized growth,"locus YIL073C, strain SPO22, stronger effect = lower value",1.27 (inactive)
same,normalized growth,"locus YIL125W, strain kgd1, stronger effect = lower value",1.01 (inactive)
same,normalized growth,"locus YIR030C, strain dcg1, stronger effect = lower value",1.01 (inactive)
same,normalized growth,"locus YJL092W, strain hpr5, stronger effect = lower value",1 (inactive)
same,normalized growth,"locus YJL095W, strain BCK1 (second series), stronger effect = lower value",0.867 (active)
same,normalized growth,"locus YJL095W, strain BCK1, stronger effect = lower value",0.819 (inactive) and 0.826 (active)
same,normalized growth,"locus YJL115W, strain asf1, stronger effect = lower value",1.01 (inactive)
same,normalized growth,"locus YJL129C, strain trk1, stronger effect = lower value",0.934 (inactive)
same,normalized growth,"locus YJL134W, strain LCB3, stronger effect = lower value",1.01 (inactive)
same,normalized growth,"locus YJL154C, strain vps35, stronger effect = lower value",1.01 (inactive)
same,normalized growth,"locus YJL164C, strain tpk1, stronger effect = lower value",0.957 (inactive)
same,normalized growth,"locus YJL166W, strain qcr8, stronger effect = lower value",0.892 (active)
same,normalized growth,"locus YJL168C, strain set2, stronger effect = lower value",1.01 (inactive)
same,normalized growth,"locus YJL187C, strain SWE1 (second series), stronger effect = lower value",0.979 (inactive)
same,normalized growth,"locus YJL187C, strain SWE1, stronger effect = lower value",0.995 (inactive)

# From PubChem BioAssay AID1159580 (chemical genetic matrix, 2015)
